# In the supplement of paper PMC9135407:
# Values joined by “and” are separate entries in the source; they are usually repeats but may differ in a detail not shown here. Identical values can stand only once. Counter-ions that a name gives are not always drawn. Among all 5,800 compounds or so, about 620 (11%) showed activity. For the sample, actives were picked, then their nearest neighbours and some compounds at random. A number with no mark means an inactive call.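 How the source made its calls: active = score above a cut-off or among the top three wells of a plate; in these data no inactive exceeds 0.85.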
# Tested on: primary human hepatic stellate cells (donor 1)
# Assay: scaled lipid accumulation score (0 = DMSO-like, 1 = nortriptyline-like); higher = stronger HSC inactivation (lipid re-accumulation), active = hit call of the paper
# Conditions: 48 h
# [1] = library stock concentration: 1 mM
# [2] = library stock concentration: 3.33 mM
# [3] = library stock concentration: 10 mM
smiles,measurement,setting,value
CCCCCCCCCCCC1N[C@H](C(=O)O)CS1 (stereo not given in full),scaled lipid accumulation score,[1],≤ 0
CCCCC[C@H](O)/C=C/[C@@H]1[C@H](CCCCCCC(=O)O)[C@H](O)C[C@H]1O [8-iso Prostaglandin F1.beta.],scaled lipid accumulation score,[1],≤ 0
Cc1[nH]ccc2c1[nH]c1cc(=O)ccc12 [Harmol hydrochloride monohydrate],scaled lipid accumulation score,,0.689
"O=C(O)CCC/C=C\C[C@H]1C(=O)C=C[C@@H]1CC[C@@H](O)CCc1ccccc1 [17-phenyl trinor-13,14-dihydro Prostaglandin A2]",scaled lipid accumulation score,[1],≤ 0
Cc1cc(Nc2ccc(NC(=O)c3ccc(Nc4ccnc5ccccc45)cc3)cc2)nc(N)n1,scaled lipid accumulation score,[2],0.147
same,scaled lipid accumulation score,[3],≤ 0
CNCc1ccc(C)c(NC(=O)c2ccc(Nc3nc(-c4ccccc4)c4ccccc4n3)cc2)c1 [listing 1 of 2 here],scaled lipid accumulation score,[2],1.14 (active)
CNCc1ccc(C)c(NC(=O)c2ccc(Nc3nc(-c4ccccc4)c4ccccc4n3)cc2)c1 [listing 2 of 2 here],scaled lipid accumulation score,[3],0.17
CCC(C)(Oc1ccc(C2(c3ccc(OC(C)(CC)C(=O)O)cc3)CCCCC2)cc1)C(=O)O (stereo not given) [Clinofibrate],scaled lipid accumulation score,[2],≤ 0
same,scaled lipid accumulation score,[3],≤ 0
CNCC[C@H](Oc1cccc2ccccc12)c1cccs1,scaled lipid accumulation score,[3],0.953 (active)
CN(C)[C@@H](CCOc1cccc2ccccc12)c1ccccc1 [Dapoxetine HCl],scaled lipid accumulation score,[2],0.506
same,scaled lipid accumulation score,[3],0.625
CNCC[C@@H](Oc1ccccc1C)c1ccccc1 [Tomoxetine hydrochloride],scaled lipid accumulation score,[3],0.484
CNCC[C@H](Oc1cccc2ccccc12)c1cccs1 [Duloxetine],scaled lipid accumulation score,[3],1.39 (active)
CNCC[C@H](Oc1cccc2ccccc12)c1cccs1 [Duloxetine HCl],scaled lipid accumulation score,[2],0.357
same,scaled lipid accumulation score,[3],0.796
CNCC[C@@H](Oc1ccccc1C)c1ccccc1 [Tomoxetine],scaled lipid accumulation score,[3],0.59
CNCC[C@H](Oc1cccc2ccccc12)c1cccs1.Cl [Duloxetine hydrochloride],scaled lipid accumulation score,library stock concentration: 6 mM,1.05 (active)
CNCC[C@@H](Oc1ccccc1C)c1ccccc1 [Atomoxetine hydrochloride],scaled lipid accumulation score,library stock concentration: 7.2 mM,0.064
CNCCC(Oc1ccccc1OC)c1ccccc1 (stereo not given) [Nisoxetine hydrochloride],scaled lipid accumulation score,,0.246
same,scaled lipid accumulation score,[3],0.751 and 0.328
CNCC[C@@H](Oc1ccccc1C)c1ccccc1 [Atomoxetine HCl],scaled lipid accumulation score,[2],0.319
same,scaled lipid accumulation score,[3],0.514
Nc1n[nH]c(N)c1N=Nc1ccc(O)cc1 [Cdk9 Inhibitor II],scaled lipid accumulation score,[2],≤ 0
O=C(O)Cn1c(C(=O)Nc2nc(-c3ccccc3Cl)cs2)cc2ccccc21,scaled lipid accumulation score,[3],≤ -0.001
CC1=CC(=O)C2=C(C)CC[C@@H]3[C@H](OC(=O)[C@H]3C)[C@@H]12 [Leucomisine],scaled lipid accumulation score,,≤ 0
CCCCC[C@H](O)/C=C/[C@H]1C(=O)C[C@H](O)[C@@H]1CCCCCCC(=O)O [Prostaglandin D1],scaled lipid accumulation score,[1],0.018
CCCCC[C@H](O)/C=C/[C@H]1C(=O)C=C[C@@H]1C/C=C\CCCC(=O)O [Prostaglandin J2],scaled lipid accumulation score,[1],≤ 0 and ≤ -0.021
C[C@]1(O)C[C@@H](c2nc(-c3ccc4ccc(-c5ccccc5)nc4c3)c3c(N)nccn32)C1 [OSI-906 (Linsitinib)],scaled lipid accumulation score,[2],≤ 0
same,scaled lipid accumulation score,[3],≤ 0
C[C@]1(O)C[C@@H](c2nc(-c3ccc4ccc(-c5ccccc5)nc4c3)c3c(N)nccn32)C1,scaled lipid accumulation score,library stock concentration: 80 uM,0.05
same,scaled lipid accumulation score,library stock concentration: 400 uM,≤ -0.009
same,scaled lipid accumulation score,library stock concentration: 2 mM,≤ -0.009
same,scaled lipid accumulation score,[3],≤ -0.009
NCCCCCCCCCCNS(=O)(=O)c1cccc2c(Cl)cccc12 [A-7 hydrochloride],scaled lipid accumulation score,[3],0.41
CC1CNCCN1S(=O)(=O)c1cccc2cnccc12 (stereo not given),scaled lipid accumulation score,[3],0.081
Cl.O=S(=O)(c1cccc2c(Cl)cccc12)N1CCCNCC1,scaled lipid accumulation score,[3],0.935 (active)
Cl.O=S(=O)(c1cccc2c(Cl)cccc12)N1CCCNCC1 [ML 9 hydrochloride],scaled lipid accumulation score,[3],0.941 (active)
CCCCCCCC/C=C\CCCCCC(=O)OC [cis-7-Hexadecenoic Acid methyl ester],scaled lipid accumulation score,[1],≤ 0
CNc1nc(Nc2cn(C(C)(C)C#N)nc2C)ncc1C(F)(F)F,scaled lipid accumulation score,[2],≤ -0.009
same,scaled lipid accumulation score,[3],0.132
N[C@@H]1[C@H]2CN(c3nc4c(cc3F)c(=O)c(C(=O)O)cn4-c3ccc(F)cc3F)C[C@@H]12 [Trovafloxacin mesylate],scaled lipid accumulation score,[3],0.112
CCCCCCCCCC(=O)NC(CN1CCOCC1)C(O)c1ccccc1 (racemic),scaled lipid accumulation score,[1],≤ -0.021
Cc1ccc(C(=O)Cn2c3c(sc2=N)CCCC3)cc1 [Pifithrin-.alpha.],scaled lipid accumulation score,[1],≤ 0
O=C(O)CCC/C=C\C[C@@H]1[C@@H](/C=C/[C@@H](O)CCc2cccc(C(F)(F)F)c2)[C@H](O)C[C@@H]1O [17-trifluoromethylphenyl trinor Prostaglandin F2.alpha.],scaled lipid accumulation score,[1],≤ 0
CCN(CC)C(=O)CCC/C=C\C[C@@H]1[C@@H](/C=C/[C@@H](O)CCc2ccccc2)[C@H](O)C[C@@H]1O [17-phenyl trinor Prostaglandin F2.alpha. diethyl amide],scaled lipid accumulation score,[1],≤ 0
"CCS(=O)(=O)N(C)[C@H]1c2cc(C#N)ccc2OC(C)(C)[C@@H]1O [(-)-[3R,4S]-Chromanol 293B]",scaled lipid accumulation score,[3],0.037
NC(CCC(=O)NC(CSN=O)C(=O)NCC(=O)O)C(=O)O [S-Nitroso-L-glutathione],scaled lipid accumulation score,[1],0.026
CNS(=O)(=O)c1ccc(NC(=O)c2ccccc2C(=O)O)cc1 [Phthalysulfathiazole],scaled lipid accumulation score,library stock concentration: 4.8 mM,≤ 0
O=C1C(SCCO)=C(SCCO)C(=O)c2ccccc21 [listing 1 of 3 here],scaled lipid accumulation score,library stock concentration: 16.1 mM,1.05 (active)
O=C1C(SCCO)=C(SCCO)C(=O)c2ccccc21 [listing 2 of 3 here],scaled lipid accumulation score,[3],0.156
O=C1c2cccc(O)c2C(=O)c2c(O)cccc21 [Danthron],scaled lipid accumulation score,library stock concentration: 8.3 mM,0.038
O=C1C(SCCO)=C(SCCO)C(=O)c2ccccc21 [listing 3 of 3 here],scaled lipid accumulation score,[3],1.2 (active)
N[C@@H](CO)c1ccccc1 [(R)-(-)-2-Phenylglycinol],scaled lipid accumulation score,[1],≤ 0
